{
  "source": "PubChem BioAssay",
  "note": "Where “and” joins values, the source holds several entries; their conditions need not be identical. Equal values may be shown once.",
  "data": [
    {"experiment": "sensitizers of A549 cells to miR-34 induction, primary screen, imaging, A549 dox-inducible miR-34, nuclei and caspase counts (AID 1347080); note: test concentration not given here", "settings": "A549 miR-34 inducible, Hoechst nuclei count, 48 h; measured here: total cells with miR-34 induction; stronger effect = lower value", "values": [
      {"molecule": "O=C(O)CCC/C=C\\C[C@H]1C(=O)C=C[C@@H]1/C=C/[C@@H](O)CCc1ccccc1", "cell count": 5880},
      {"molecule": "O=C(O)CCC/C=C\\C[C@@H]1[C@@H](CCC(=O)CCc2ccccc2)[C@H](O)C[C@@H]1O", "cell count": 5970},
      {"molecule": "CC1=C(CC/C(C)=C/CCC2C=CC(C3=CC(=O)OC3O)OC2O)C(C)(C)CCC1", "note": "(configuration not stated)", "cell count": 1170},
      {"molecule": "C[C@]12CC[C@@H]3c4cc(O)c(O)cc4CC[C@H]3[C@@H]1CC[C@@H]2O", "cell count": 5010},
      {"molecule": "CCCCC[C@H](O)CC[C@@H]1[C@@H](CCCCCCC(=O)O)[C@@H](O)C[C@H]1O", "cell count": 6210},
      {"molecule": "Cc1nc(COP(=O)(O)O)cc(CN(CCN(CC(=O)O)Cc2cc(COP(=O)(O)O)nc(C)c2O)CC(=O)O)c1O.[Mn]", "cell count": 9240},
      {"molecule": "CN(C)CCCCCCOc1ccc(-n2ccnc2)cc1", "cell count": "5270 and 6380"},
      {"molecule": "CCCCCOc1ccccc1C(O)CC#CCCCC(=O)OC", "note": "(configuration not stated)", "cell count": 5930},
      {"molecule": "CCCCCC(=O)CC[C@H]1[C@H](O)CC(=O)[C@@H]1CCCCCCC(=O)O", "cell count": 5620},
      {"molecule": "CCCCCCCCCCCCCC(=O)O", "cell count": 6710},
      {"molecule": "CCCCC[C@H](O)/C=C/[C@H]1C=CC(=O)[C@@H]1CCCCCCC(=O)OCC", "cell count": 5280},
      {"molecule": "CCCCCCCCCCCCCCCC(=O)NC(C)C", "cell count": 6190},
      {"molecule": "CCCCCCCCCCCCCCCC(=O)OC[C@@H](O)COP(=O)(O)O", "cell count": 5760},
      {"molecule": "CCCCC/C=C\\C/C=C\\C/C=C\\C/C=C\\CCCC(=O)SCC(O)CO", "note": "(configuration not stated)", "cell count": 5460},
      {"molecule": "CCCCCCCCCCCCCCCC(=O)NC[C@@H](C)O", "cell count": 6270},
      {"molecule": "CCCCCCCCCC(=O)NC(CN1CCOCC1)C(O)c1ccccc1", "note": "(configuration not stated)", "cell count": 5830},
      {"molecule": "CCCCC/C=C\\C=C1\\C(=O)CC[C@@H]1C/C=C\\CCCC(=O)O", "cell count": 5640}
    ]}
  ]
}
